Holding throughout (test): DAPPL (digital affinity profiling via proximity ligation, sequencing); 10 mM Tris-HCl pH 7.5, 50 mM NaCl, 1 mM DTT, 4% glycerol, room temperature, 30 min; GST-TFs on glutathione beads, 16-mer random dsDNA library, 0.1% formaldehyde crosslink after washing; high values mean tight binding
One test concerns the target T1, FLI1 (Homo sapiens, UniProt Q01543 1-452).
T1 sequence: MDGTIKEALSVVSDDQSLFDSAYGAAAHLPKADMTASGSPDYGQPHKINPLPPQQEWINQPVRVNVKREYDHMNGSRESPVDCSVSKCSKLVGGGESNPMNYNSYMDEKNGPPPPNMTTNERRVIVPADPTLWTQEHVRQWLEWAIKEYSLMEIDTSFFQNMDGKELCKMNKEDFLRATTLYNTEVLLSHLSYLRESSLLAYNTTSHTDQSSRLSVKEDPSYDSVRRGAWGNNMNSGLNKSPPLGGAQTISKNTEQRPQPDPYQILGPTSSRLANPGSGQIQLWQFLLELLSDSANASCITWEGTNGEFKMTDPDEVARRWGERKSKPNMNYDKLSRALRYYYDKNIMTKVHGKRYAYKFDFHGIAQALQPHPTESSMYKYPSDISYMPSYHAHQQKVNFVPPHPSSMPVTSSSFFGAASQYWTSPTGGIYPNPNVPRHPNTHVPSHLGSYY
The conditions noted are these: protein: recombinant; tags: N-terminal GST; dsDNA, one strand shown. In short, it runs like this: (§1)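 Beads coated with glutathione captured GST-fused human transcription factors that had been expressed in yeast, and the factors were then given DNA barcodes and pooled with a tag-only sample. The pools were incubated with 200 nmole of a random double-stranded 16-mer DNA library in Tris/NaCl/DTT/glycerol buffer for 30 min at room temperature, washed, crosslinked with 0.1% formaldehyde and proximity-ligated with BsaI/T4 ligase at 37 °C for 1 h. PCR amplification and Illumina NextSeq500 sequencing came last. Binding signal is each hexamer's read frequency for a factor divided by its frequency for the tag-only sample.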

The next test deals with ELF1 (Homo sapiens, UniProt P32519 1-619). The conditions noted are these: protein: recombinant; tags: N-terminal GST; dsDNA, one strand shown. In short, it runs like this: as §1
ELF1, sequence (P32519 whole entry): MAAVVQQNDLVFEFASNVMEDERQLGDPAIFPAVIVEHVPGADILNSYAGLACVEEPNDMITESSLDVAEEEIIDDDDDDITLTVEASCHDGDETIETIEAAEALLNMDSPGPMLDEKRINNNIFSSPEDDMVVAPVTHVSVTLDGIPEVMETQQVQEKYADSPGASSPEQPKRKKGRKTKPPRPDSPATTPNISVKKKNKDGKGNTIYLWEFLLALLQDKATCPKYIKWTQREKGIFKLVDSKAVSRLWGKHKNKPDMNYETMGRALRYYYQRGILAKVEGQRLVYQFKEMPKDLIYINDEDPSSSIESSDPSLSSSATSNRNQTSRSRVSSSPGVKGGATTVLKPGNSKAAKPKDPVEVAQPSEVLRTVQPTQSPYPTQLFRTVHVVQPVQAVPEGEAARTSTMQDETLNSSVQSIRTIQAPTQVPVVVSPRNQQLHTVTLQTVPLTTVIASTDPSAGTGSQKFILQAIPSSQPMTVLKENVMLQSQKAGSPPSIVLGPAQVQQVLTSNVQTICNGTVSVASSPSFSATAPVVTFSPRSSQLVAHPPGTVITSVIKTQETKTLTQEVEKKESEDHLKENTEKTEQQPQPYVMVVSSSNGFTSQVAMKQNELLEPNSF
Another test deals with T2, EHF (Homo sapiens, UniProt Q9NZC4 1-300).
T2 sequence: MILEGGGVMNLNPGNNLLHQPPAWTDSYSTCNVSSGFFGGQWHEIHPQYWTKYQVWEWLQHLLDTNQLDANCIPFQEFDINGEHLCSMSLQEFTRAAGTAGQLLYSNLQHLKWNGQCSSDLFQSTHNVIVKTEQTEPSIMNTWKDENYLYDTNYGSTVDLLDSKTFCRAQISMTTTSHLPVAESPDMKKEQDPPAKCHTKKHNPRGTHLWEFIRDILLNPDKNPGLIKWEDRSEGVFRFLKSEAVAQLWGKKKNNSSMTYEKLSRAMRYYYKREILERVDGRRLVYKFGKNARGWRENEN
The note with it: protein: recombinant; tags: N-terminal GST; dsDNA, one strand shown. The procedure, abridged:
as §1

The target in another test is SPIB (Homo sapiens, UniProt Q01892 1-262). The conditions noted are these: protein: recombinant; tags: N-terminal GST; dsDNA, one strand shown. The procedure, abridged: as §1
SPIB, sequence (Q01892 whole entry): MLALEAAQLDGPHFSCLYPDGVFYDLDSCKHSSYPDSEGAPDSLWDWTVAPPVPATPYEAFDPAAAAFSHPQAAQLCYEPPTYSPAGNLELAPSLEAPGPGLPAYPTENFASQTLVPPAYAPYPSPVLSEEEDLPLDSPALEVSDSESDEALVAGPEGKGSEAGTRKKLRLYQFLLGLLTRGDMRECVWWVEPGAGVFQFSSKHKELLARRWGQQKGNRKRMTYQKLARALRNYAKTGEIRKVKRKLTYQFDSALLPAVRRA
For a further test, the target named is T3, ELK3 (Homo sapiens, UniProt P41970 1-407).
T3 sequence: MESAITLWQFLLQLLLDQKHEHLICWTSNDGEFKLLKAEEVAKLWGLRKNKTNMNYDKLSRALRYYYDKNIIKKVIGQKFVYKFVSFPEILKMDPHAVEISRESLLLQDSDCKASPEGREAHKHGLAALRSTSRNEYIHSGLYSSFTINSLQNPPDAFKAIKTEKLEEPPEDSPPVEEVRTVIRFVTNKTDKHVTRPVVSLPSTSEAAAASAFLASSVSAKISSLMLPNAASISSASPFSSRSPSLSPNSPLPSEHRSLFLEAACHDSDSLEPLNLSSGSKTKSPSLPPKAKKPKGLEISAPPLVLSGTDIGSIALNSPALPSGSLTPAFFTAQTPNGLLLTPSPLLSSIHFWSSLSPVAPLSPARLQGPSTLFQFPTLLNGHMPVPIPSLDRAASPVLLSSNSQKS
The conditions noted are these: protein: recombinant; tags: N-terminal GST; dsDNA, one strand shown. The procedure, abridged:
as §1

A further test concerns the target ETV5 (Homo sapiens, UniProt P41161 1-510). The note with it: protein: recombinant; tags: N-terminal GST; dsDNA, one strand shown. In short, it runs like this: as §1
Another test has as its target HSF1 (Homo sapiens, UniProt Q00613 1-529). The conditions noted are these: protein: recombinant; tags: N-terminal GST; chain copies: 3; dsDNA, one strand shown. In short, it runs like this:
as §1

The target in the next test is T4, SPIC (Homo sapiens, UniProt Q8N5J4 1-248).
T4 sequence: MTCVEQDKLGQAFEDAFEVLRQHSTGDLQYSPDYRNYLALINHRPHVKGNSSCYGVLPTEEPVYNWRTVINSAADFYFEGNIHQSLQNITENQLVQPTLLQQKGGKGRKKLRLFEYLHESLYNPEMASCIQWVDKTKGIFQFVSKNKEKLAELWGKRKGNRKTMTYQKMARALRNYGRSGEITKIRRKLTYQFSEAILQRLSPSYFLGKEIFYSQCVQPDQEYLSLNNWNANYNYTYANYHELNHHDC
The conditions noted are these: protein: recombinant; tags: N-terminal GST; dsDNA, one strand shown. In short, it runs like this:
as §1

Another test has as its target T5, ELK4 (Homo sapiens, UniProt P28324-2 1-405).
T5 sequence: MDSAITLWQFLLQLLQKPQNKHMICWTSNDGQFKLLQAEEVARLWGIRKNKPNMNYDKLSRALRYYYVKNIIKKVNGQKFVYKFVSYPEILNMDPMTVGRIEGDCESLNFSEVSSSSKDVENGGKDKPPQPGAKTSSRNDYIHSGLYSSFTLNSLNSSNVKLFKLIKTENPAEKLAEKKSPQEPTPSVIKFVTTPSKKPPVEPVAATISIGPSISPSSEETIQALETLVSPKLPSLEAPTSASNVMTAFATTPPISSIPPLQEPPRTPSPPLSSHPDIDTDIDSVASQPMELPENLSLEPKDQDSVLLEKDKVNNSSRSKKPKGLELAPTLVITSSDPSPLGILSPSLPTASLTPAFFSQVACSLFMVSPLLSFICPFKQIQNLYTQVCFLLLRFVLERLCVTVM
The conditions noted are these: protein: recombinant; tags: N-terminal GST; dsDNA, one strand shown. The procedure, abridged:
as §1

The target of a further test is CRX (Homo sapiens, UniProt O43186 1-299). The conditions noted are these: protein: recombinant; tags: N-terminal GST; dsDNA, one strand shown. The procedure, abridged:
as §1

The next test addresses ETV1 (Homo sapiens, UniProt P50549 1-477). The conditions noted are these: protein: recombinant; tags: N-terminal GST; dsDNA, one strand shown. In short, it runs like this: as §1

ETV5, sequence (P41161 whole entry): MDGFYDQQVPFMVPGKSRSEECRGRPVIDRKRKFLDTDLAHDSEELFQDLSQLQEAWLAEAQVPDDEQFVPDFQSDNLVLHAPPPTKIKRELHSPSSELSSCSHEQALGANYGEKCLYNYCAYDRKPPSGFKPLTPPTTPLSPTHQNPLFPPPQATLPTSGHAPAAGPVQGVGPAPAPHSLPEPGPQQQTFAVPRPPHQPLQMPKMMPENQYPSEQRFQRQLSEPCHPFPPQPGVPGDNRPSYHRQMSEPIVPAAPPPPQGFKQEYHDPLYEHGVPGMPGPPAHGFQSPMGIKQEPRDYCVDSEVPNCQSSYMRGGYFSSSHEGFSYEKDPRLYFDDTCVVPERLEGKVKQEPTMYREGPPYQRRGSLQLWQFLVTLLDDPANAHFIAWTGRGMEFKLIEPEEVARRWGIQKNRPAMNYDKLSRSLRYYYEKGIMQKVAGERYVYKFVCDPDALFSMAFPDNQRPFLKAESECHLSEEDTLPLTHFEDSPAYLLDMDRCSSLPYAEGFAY
CRX, sequence (O43186 whole entry): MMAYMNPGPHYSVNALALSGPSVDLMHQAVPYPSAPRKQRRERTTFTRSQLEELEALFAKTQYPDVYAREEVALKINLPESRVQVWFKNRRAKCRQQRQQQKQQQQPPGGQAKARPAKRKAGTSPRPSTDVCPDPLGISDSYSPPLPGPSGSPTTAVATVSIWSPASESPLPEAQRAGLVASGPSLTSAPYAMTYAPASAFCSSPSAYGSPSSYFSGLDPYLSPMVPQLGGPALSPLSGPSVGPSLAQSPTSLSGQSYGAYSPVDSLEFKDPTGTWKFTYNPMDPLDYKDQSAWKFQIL
HSF1, sequence (Q00613 whole entry): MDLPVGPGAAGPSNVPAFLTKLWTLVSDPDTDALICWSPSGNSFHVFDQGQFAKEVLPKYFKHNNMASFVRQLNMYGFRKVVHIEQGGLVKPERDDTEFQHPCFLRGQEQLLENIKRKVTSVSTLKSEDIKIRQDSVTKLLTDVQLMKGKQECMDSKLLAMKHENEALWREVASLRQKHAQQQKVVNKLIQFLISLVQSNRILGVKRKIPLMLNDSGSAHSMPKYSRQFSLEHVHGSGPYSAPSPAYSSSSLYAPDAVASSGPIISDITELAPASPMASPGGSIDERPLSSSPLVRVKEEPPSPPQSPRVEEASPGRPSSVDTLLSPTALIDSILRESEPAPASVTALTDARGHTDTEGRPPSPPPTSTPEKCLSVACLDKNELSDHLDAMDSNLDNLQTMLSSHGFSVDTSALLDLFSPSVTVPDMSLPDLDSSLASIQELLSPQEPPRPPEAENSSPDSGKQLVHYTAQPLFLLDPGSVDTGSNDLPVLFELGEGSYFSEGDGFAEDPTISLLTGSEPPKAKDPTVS
ETV1, sequence (P50549 whole entry): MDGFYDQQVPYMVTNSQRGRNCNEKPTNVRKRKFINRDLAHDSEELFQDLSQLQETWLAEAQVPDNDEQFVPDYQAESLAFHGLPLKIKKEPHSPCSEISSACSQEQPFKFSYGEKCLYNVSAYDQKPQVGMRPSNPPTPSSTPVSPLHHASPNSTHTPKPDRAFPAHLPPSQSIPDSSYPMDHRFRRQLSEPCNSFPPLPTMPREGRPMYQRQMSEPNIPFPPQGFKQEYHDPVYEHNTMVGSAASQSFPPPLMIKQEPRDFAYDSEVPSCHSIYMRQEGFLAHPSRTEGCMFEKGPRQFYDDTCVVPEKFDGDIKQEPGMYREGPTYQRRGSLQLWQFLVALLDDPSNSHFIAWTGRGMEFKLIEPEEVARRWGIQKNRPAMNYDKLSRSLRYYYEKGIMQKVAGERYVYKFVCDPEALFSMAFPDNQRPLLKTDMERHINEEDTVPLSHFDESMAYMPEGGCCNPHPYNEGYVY

Regarding TCATCG, the binding signal in the test with FLI1 is 1.12 fold enrichment (6-mer frequency, TF over GST control); with ELF1, 1.01 fold enrichment (6-mer frequency, TF over GST control); with EHF, 1.05 fold enrichment (6-mer frequency, TF over GST control); in the test with SPIB, 1.13 fold enrichment (6-mer frequency, TF over GST control); with ELK3 it was 1.02 fold enrichment (6-mer frequency, TF over GST control); with ETV5, 1 fold enrichment (6-mer frequency, TF over GST control). For the same sequence, the binding signal with HSF1 was 1.12 fold enrichment (6-mer frequency, TF over GST control); with SPIC, 1.05 fold enrichment (6-mer frequency, TF over GST control); with ELK4 it was 1.05 fold enrichment (6-mer frequency, TF over GST control); in the test with CRX, 1.05 fold enrichment (6-mer frequency, TF over GST control); in the test with ETV1, 1.03 fold enrichment (6-mer frequency, TF over GST control).

The record behind these values is article PMC7862700, “An all-to-all approach to the identification of sequence-specific readers for epigenetic DNA modifications on cytosine”.
